Reference: PubChem BioAssay AID1159580 (chemical genetic matrix, 2015)
In all, about 5,500 compounds went through this assay and about 2,000 (36%) were called active. Another 18% or so got no clear call; they are omitted. No stated cut-off is given here; in the data, active means normalized growth mostly below about 0.91 (no sharp cut-off); inconclusive means no clear call, values can overlap the other calls; inactive means mostly above about 0.92. This is one part of the list.

Test: chemical genetic growth profiling, strain panel (AID 1159580);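 further: tested at 20 µM; growth read once vehicle control cultures reached saturation at 30 °C; 1 = growth at the plate median or of vehicle wells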
Conditions: S. cerevisiae deletion strains, growth OD

Measured: normalized growth

COc1cc(CC(C)N)c(OC)cc1I (configuration not stated)
inactive: locus YAL040C, strain CLN3, stronger effect = lower value 0.975 | locus YCL061C, strain MRC1 (second series), stronger effect = lower value 1 | locus YDR363W, strain ESC2, stronger effect = lower value 1.04 | locus YER002W, strain NOP16, stronger effect = lower value 1.03 | locus YJR075W, strain HOC1, stronger effect = lower value 1.01 | locus YMR307W, strain GAS1, stronger effect = lower value 0.996 | locus YNL175C, strain NOP13, stronger effect = lower value 0.995 | locus YNL197C, strain WHI3, stronger effect = lower value 1.02 | locus YNL224C, strain SQS1, stronger effect = lower value 0.997 | locus YNL322C, strain KRE1, stronger effect = lower value 1 | locus YOR083W, strain WHI5 (second series), stronger effect = lower value 0.984 | locus YPL055C, strain LGE1, stronger effect = lower value 1.03 | locus YPL241C, strain CIN2, stronger effect = lower value 0.991

CC1=CC(=O)c2c(O)cccc2C1=O
active: locus YAL021C, strain ccr4, stronger effect = lower value 0.0614 | locus YAL026C, strain drs2, stronger effect = lower value 0.0573 | locus YAL030W, strain snc1, stronger effect = lower value 0.0538 | locus YBL061C, strain skt5, stronger effect = lower value 0.0578 | locus YBR009C, strain hhf1, stronger effect = lower value 0.0566 | locus YBR023C, strain chs3, stronger effect = lower value 0.0593 | locus YBR171W, strain sec66, stronger effect = lower value 0.0747 | locus YBR231C, strain swc5, stronger effect = lower value 0.0608 | locus YBR279W, strain paf1, stronger effect = lower value 0.0613 | locus YCL011C, strain gbp2, stronger effect = lower value 0.053 | locus YCL016C, strain dcc1, stronger effect = lower value 0.0629 | locus YCL069W, strain vba3, stronger effect = lower value 0.058 | locus YCR088W, strain abp1, stronger effect = lower value 0.0593 | locus YDL005C, strain med2, stronger effect = lower value 0.0698 | locus YDL040C, strain nat1, stronger effect = lower value 0.073 | locus YDR001C, strain nth1, stronger effect = lower value 0.0551 | locus YDR069C, strain doa4, stronger effect = lower value 0.0589 | locus YDR137W, strain rgp1, stronger effect = lower value 0.103 | locus YDR159W, strain sac3, stronger effect = lower value 0.139 | locus YDR195W, strain ref2 0.132 | locus YDR297W, strain sur2, stronger effect = lower value 0.0527 | locus YDR334W, strain swr1, stronger effect = lower value 0.063 | locus YDR335W, strain msn5, stronger effect = lower value 0.0594 | locus YDR392W, strain spt3, stronger effect = lower value 0.0748 | locus YEL003W, strain gim4, stronger effect = lower value 0.0513 | locus YEL037C, strain rad23, stronger effect = lower value 0.0601 | locus YEL061C, strain CIN8 (second series), stronger effect = lower value 0.0564 | locus YER015W, strain faa2, stronger effect = lower value 0.0571 | locus YER016W, strain bim1, stronger effect = lower value 0.0586 | locus YER111C, strain swi4, stronger effect = lower value 0.71 | locus YER155C, strain BEM2 (second series), stronger effect = lower value 0.0832 | locus YFR010W, strain ubp6, stronger effect = lower value 0.0636 | locus YGL167C, strain pmr1, stronger effect = lower value 0.071 | locus YGL173C, strain kem1, stronger effect = lower value 0.0648 | locus YGL227W, strain vid30, stronger effect = lower value 0.0587 | locus YGL240W, strain doc1, stronger effect = lower value 0.0736 | locus YGL253W, strain hxk2, stronger effect = lower value 0.0519 | locus YHR013C, strain ard1, stronger effect = lower value 0.101 | locus YHR027C, strain rpn1, stronger effect = lower value 0.0589 | locus YHR030C, strain SLT2, stronger effect = lower value 0.108 | locus YHR079C, strain IRE1, stronger effect = lower value 0.123 | locus YHR142W, strain chs7, stronger effect = lower value 0.0661 | locus YJL092W, strain hpr5, stronger effect = lower value 0.061 | locus YJL095W, strain BCK1 (second series), stronger effect = lower value 0.0545 | locus YJL095W, strain BCK1, stronger effect = lower value 0.133 | locus YJL115W, strain asf1, stronger effect = lower value 0.0773 | locus YJL129C, strain trk1, stronger effect = lower value 0.653 | locus YJL154C, strain vps35, stronger effect = lower value 0.0541 | locus YJL164C, strain tpk1, stronger effect = lower value 0.0572 | locus YJL166W, strain qcr8, stronger effect = lower value 0.0557 | locus YJL187C, strain SWE1, stronger effect = lower value 0.0545 | locus YJR066W, strain TOR1, stronger effect = lower value 0.00113 | locus YKL160W, strain elf1, stronger effect = lower value 0.0646 | locus YKR026C, strain gcn3, stronger effect = lower value 0.0585 | locus YKR091W, strain srl3, stronger effect = lower value 0.0562 | locus YLL001W, strain dnm1, stronger effect = lower value 0.0574 | locus YLL026W, stronger effect = lower value 0.0541 | locus YLL041C, strain sdh2, stronger effect = lower value 0.0519 | locus YLR027C, strain aat2, stronger effect = lower value 0.0528 | locus YLR113W, strain HOG1, stronger effect = lower value 0.191 | locus YLR221C, strain rsa3, stronger effect = lower value 0.054 | locus YLR258W, strain gsy2, stronger effect = lower value 0.056 | locus YLR262C, strain YPT6 (second series), stronger effect = lower value 0.0717 | locus YLR320W, strain mms22, stronger effect = lower value 0.0755 | locus YLR342W, strain FKS1, stronger effect = lower value 0.0621 | locus YLR357W, strain rsc2, stronger effect = lower value 0.113 | locus YLR370C, strain arc18, stronger effect = lower value 0.0568 | locus YLR384C, strain iki3, stronger effect = lower value 0.0609 | locus YML120C, strain ndi1, stronger effect = lower value 0.0584 | locus YMR058W, strain fet3, stronger effect = lower value 0.0576 | locus YMR125W, strain sto1, stronger effect = lower value 0.0728 | locus YMR129W, stronger effect = lower value 0.0547 | locus YMR205C, strain PFK2, stronger effect = lower value 0.0815 | locus YMR231W, strain pep5, stronger effect = lower value 0.0627 | locus YNL071W, strain lat1, stronger effect = lower value 0.0579 | locus YNL183C, strain NPR1, stronger effect = lower value 0.000686 | locus YNL209W, strain ssb2, stronger effect = lower value 0.0563 | locus YNL248C, strain rpa49, stronger effect = lower value 0.0708 | locus YNL322C, strain KRE1 (second series), stronger effect = lower value 0.062 | locus YNR049C, strain mso1, stronger effect = lower value 0.0527 | locus YOR001W, strain rrp6, stronger effect = lower value 0.065 | locus YOR070C, strain gyp1, stronger effect = lower value 0.0567 | locus YOR080W, strain dia2, stronger effect = lower value 0.1 | locus YOR083W, strain WHI5, stronger effect = lower value 0.0584 | locus YOR106W, strain vam3, stronger effect = lower value 0.0629 | locus YOR231W, strain MKK1, stronger effect = lower value 0.115 | locus YOR265W, strain rbl2, stronger effect = lower value 0.0542 | locus YOR270C, strain vph1, stronger effect = lower value 0.0962 | locus YPL051W, strain arl3, stronger effect = lower value 0.0583 | locus YPL078C, strain atp4, stronger effect = lower value 0.163 | locus YPL106C, strain sse1, stronger effect = lower value 0.0924 | locus YPL240C, strain hsp82, stronger effect = lower value 0.0548 | locus YPL256C, strain CLN2, stronger effect = lower value 0.128
inactive: locus YOR290C, strain snf2, stronger effect = lower value 0.906
